One assay is described as follows: probe aWnt5a binding to arrayed compounds – biochemical, biotinylated probe, 635/667 nm fluorescence, primary screen (AID 1113).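 Further: score merges 667 nm fluorescence intensity with signal-to-noise per printed feature.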 Particulars: small-molecule microarray, higher = more signal.
Turning to `COc1ccc([Si](C)(C)[C@H]2[C@H](CCn3cc([C@H](O)c4ccccc4)nn3)O[C@@]3(C(=O)N(c4ccccc4)c4ccccc43)[C@@H]2C)cc1`, the composite z-score is -0.1.
On the same count and under the same terms, the result for `Cc1ccccc1C(O)C1C=CC2C(=O)N(c3ccccc3)C(=O)C2N1Nc1ccccc1F` (stereo unspecified) reads 0.156; that for `C=CC[C@@]1(C(=O)N(C)C)N=C(c2ccc(OCCCO)cc2)O[C@@H]1c1ccccc1`, 0.233; that for `CCCCC(O)C1C=CC2C(=O)N(C)C(=O)C2N1Nc1ccccc1` (stereo unspecified), 0.0044.
`COC(=O)C1=CC(CCCO)=CC(c2ccc(CN3CCCC3)cc2)N(Cc2sc3ccccc3c2Cl)C=C1C(=O)OC` (stereo unspecified) returned a composite z-score of 0.0625.
Still for that read-out and setting: as for `C=C(/C(=C/C[C@@H](OC(C)=O)c1ccccc1OCCO)c1cc(C(=O)OC)ccc1OC)C(C)C`, the figure is -0.0643; as for `CCCC=C(CCC)[C@@H](NC(=O)c1ccccc1)c1ccc(C(=O)OC)cc1`, 0.732.
In turn, `COC(=O)[C@@]1(Cc2ccc(OC)cc2)[C@@H]2[C@@H](CC(=O)[C@H]2CC(=O)C(=O)N2CCCC2)CN1C(=O)c1ccccc1` had a composite z-score of 1.31.
On the same count and under the same terms, the result for `CCCCCN1CC=CC23O[C@@H]4C=CCOC(=O)[C@@H]4[C@H]2C(=O)N(CCCCCO)[C@@H]3C1=O` (stereo partly specified) reads -0.209.
Consider `COc1ccc(CCNC(=O)[C@@]2(Sc3ccc(C)cc3)CC(=O)N(Cc3cc(C(F)(F)F)cc(C(F)(F)F)c3)[C@@H]2c2ccc(CO)cc2)cc1`, for which the composite z-score was -0.124.
Same read-out and setting: the result for `CN1C(=O)[C@]2(CCC(=O)OC(C)(C)C)N=C(c3ccc(OCCCO)cc3)O[C@@H]2c2ccccc21` reads 0.0279; that for `COC(=O)[C@@]1(Cc2ccccc2CN=[N+]=[N-])COC(c2ccc(OCCCO)cc2)=N1`, -0.292; that for `CCCC[C@H]1OB(O)C[C@H]2C1=C(C)C[C@H]1C(=O)C=CC(=O)[C@H]12`, -0.132.
Regarding `O=C1O[C@H](c2ccccc2)[C@H](c2ccccc2)N2[C@H]1[C@@H](C(=O)NC[C@H](O)c1ccccc1)[C@]1(C(=O)Nc3ccc(C#CCCO)cc31)[C@H]2c1ccccc1OCCO`, the composite z-score was -0.147.
As for `CCC[C@@H]1[C@@H](Sc2ccccc2)[C@@H](C(=O)O)[C@H](c2ccc(C)cc2)N1S(=O)(=O)c1ccc(C)cc1`, the composite z-score is 0.108.
Still for that read-out and setting: as for `CC(C)(C)OC(=O)CC[C@]1(C(=O)N2CCOCC2)N=C(c2ccc(OCCCO)cc2)O[C@H]1c1ccccc1CN=[N+]=[N-]`, the figure is -0.0221.
Same read-out and setting: the result for `COC(=O)[C@@]1(Cc2ccc(F)cc2)[C@H]2c3cc(C(=O)N(C)C)n(CCN4CCOCC4)c3C[C@H]2CN1C(=O)c1ccccc1` reads 0.974.
Take `O=C1OCCC/C=C\[C@H]2OC34C=CCN(Cc5ccccc5)C(=O)[C@H]3N(CCCCCO)C(=O)[C@@H]4C12` (stereo partly specified): the composite z-score is -0.169.
On the same count and under the same terms, the result for `CCOC(=O)C[C@H]1[C@H](OC(=O)c2ccc(C(=O)c3ccccc3)cc2)[C@@H](NC(=O)c2ccc3ccccc3c2)c2cc(OCCCO)ccc2N1C(=O)c1ccc2ccccc2n1` reads -0.168.
`NC(=O)NCC#Cc1ccc2c(c1)[C@]1(C(=O)N2)[C@H](C(=O)Nc2nc3ccccc3s2)[C@H]2C(=O)O[C@H](c3ccccc3)[C@H](c3ccccc3)N2[C@@H]1c1ccc(OCCO)cc1` showed a composite z-score of 0.0108.
Turning to `CC(C)C(=C=CC[C@@H](O)c1ccccc1OCCO)C[C@@H](O)c1cc(Cl)cc(Cl)c1O`, the composite z-score is -0.0735.
The same measure, in the same setting: the result for `COC(=O)[C@@H]1N=C(c2ccc(OCCCO)cc2)O[C@@H]1c1ccccc1CN=[N+]=[N-]` reads 0.0224; that for `COc1cc2c(cc1O)C(C1CC1)N(Cc1ccc([N+](=O)[O-])o1)CC2` (stereo unspecified), -0.0924; that for `COc1ccc(NN2C(C(O)c3cc(C(F)(F)F)cc(C(F)(F)F)c3)C=CC3C(=O)N(C4CCCCC4)C(=O)C32)cc1` (stereo unspecified), 0.485.
On to `C=CCC(OC(C)=O)[C@@H]1[C@@H](N(Cc2ccc(-c3ccccc3)cc2)C(=O)c2ccc(-c3ccccc3)cc2)c2cc(OCCCO)ccc2N1C(=O)c1ccc2ccccc2n1` (stereo partly specified), for which the composite z-score is -0.184.
On the same count and under the same terms, the result for `O=C(NCC(F)(F)F)[C@@H]1c2ccccc2C(=O)N(CC23CC4CC(CC(C4)C2)C3)[C@H]1c1ccc(CO)cc1` reads -0.0398.

A short description of a further assay: probe aShh binding to arrayed compounds – biochemical, biotinylated probe, 635/667 nm fluorescence, primary screen (AID 1114).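 Further: probe is biotin-labelled aShh protein from a stem cell growth factor screen; measures binding of labelled protein to compounds printed on the slide; score merges feature fluorescence at 667 nm with signal-to-noise.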 Conditions: small-molecule microarray, higher = more signal.
Regarding `COCCOC(=O)N1C(=O)[C@@]2(c3cc(C#CCC(C(=O)OC)C(=O)OC)ccc31)[C@H](c1ccc(OCCO)cc1)N1[C@H](c3ccccc3)[C@H](c3ccccc3)OC(=O)[C@H]1[C@@H]2C(=O)N1CCCCCCC1`, the composite z-score amounted to 2.6.
Same read-out and setting: the result for `Cc1ccc(S[C@]2(C(=O)NCC(F)(F)F)CC(=O)N(C3CCCCC3)[C@@H]2c2ccc(CO)cc2)cc1` reads 0.0875; that for `COCCOC(=O)N1C(=O)[C@@]2(c3ccccc31)[C@H](C(N)=O)[C@H]1C(=O)O[C@H](c3ccccc3)[C@H](c3ccccc3)N1[C@@H]2c1ccc(OCCO)cc1`, 0.0723.
Same read-out and setting: the result for `C=CCC(OC(C)=O)[C@@H]1[C@@H](N(Cc2ccc(-c3cccc(C(F)(F)F)c3)o2)C(=O)c2cccc3ccccc23)c2cc(OCCCO)ccc2N1C(=O)c1ccc2ccccc2c1` (stereo partly specified) reads -0.0709; that for `COc1ccc(NC(=O)O[C@H]2[C@H](OC(=O)Nc3ccc4c(c3)OCO4)[C@H](OC(=O)Nc3ccc4c(c3)OCO4)[C@@H](OC)O[C@@H]2CO)cc1`, 0.0469; that for `[N-]=[N+]=NCc1ccccc1C[C@]1(C(=O)N2CCOCC2)N=C(c2ccc(OCCCO)cc2)O[C@H]1c1ccccc1CN=[N+]=[N-]`, 0.564.
Same read-out and setting: the result for `CCCCC(=C=CC[C@@H](O)c1cccc(OCCO)c1)CCO` reads 0.0121; that for `CC(C)C[C@@H]1NC(=O)[C@H]2C[C@@H](C(=O)NCCCCCCNC(=O)CS)[C@@H](c3ccc(O)cc3)N2C1=O`, -0.0362.
For the compound `C=CCC(OC(C)=O)[C@@H]1[C@@H](N(Cc2cc3ccccc3o2)C(=O)Cc2ccc(OC)cc2)c2cc(OCCCO)ccc2N1C(=O)Cc1ccc(OC)cc1` (stereo partly specified), the composite z-score is -0.0626.
The same measure, in the same setting: as for `COc1ccc([Si](C)(C)[C@H]2[C@H](CCn3cc([C@H](O)c4ccccc4)nn3)O[C@@]3(C(=O)N(c4ccccc4)c4ccccc43)[C@@H]2C)cc1`, the figure is -0.2; as for `Cc1ccccc1C(O)C1C=CC2C(=O)N(c3ccccc3)C(=O)C2N1Nc1ccccc1F` (stereo unspecified), 0.232; as for `C=CC[C@@]1(C(=O)N(C)C)N=C(c2ccc(OCCCO)cc2)O[C@@H]1c1ccccc1`, 0.246.
As to `CCCCC(O)C1C=CC2C(=O)N(C)C(=O)C2N1Nc1ccccc1` (stereo unspecified), the composite z-score was -0.301.
As for `COC(=O)C1=CC(CCCO)=CC(c2ccc(CN3CCCC3)cc2)N(Cc2sc3ccccc3c2Cl)C=C1C(=O)OC` (stereo unspecified), the composite z-score was determined as 0.661.
Same read-out and setting: the result for `C=C(/C(=C/C[C@@H](OC(C)=O)c1ccccc1OCCO)c1cc(C(=O)OC)ccc1OC)C(C)C` reads -0.304; that for `CCCC=C(CCC)[C@@H](NC(=O)c1ccccc1)c1ccc(C(=O)OC)cc1`, 0.318.
For the compound `COC(=O)[C@@]1(Cc2ccc(OC)cc2)[C@@H]2[C@@H](CC(=O)[C@H]2CC(=O)C(=O)N2CCCC2)CN1C(=O)c1ccccc1`, the composite z-score worked out at 2.68.
`CCCCCN1CC=CC23O[C@@H]4C=CCOC(=O)[C@@H]4[C@H]2C(=O)N(CCCCCO)[C@@H]3C1=O` (stereo partly specified): the composite z-score is -0.0035.
The same measure, in the same setting: the result for `COc1ccc(CCNC(=O)[C@@]2(Sc3ccc(C)cc3)CC(=O)N(Cc3cc(C(F)(F)F)cc(C(F)(F)F)c3)[C@@H]2c2ccc(CO)cc2)cc1` reads -0.117; that for `CN1C(=O)[C@]2(CCC(=O)OC(C)(C)C)N=C(c3ccc(OCCCO)cc3)O[C@@H]2c2ccccc21`, 0.275.
The same measure, in the same setting: the result for `COC(=O)[C@@]1(Cc2ccccc2CN=[N+]=[N-])COC(c2ccc(OCCCO)cc2)=N1` reads 1.69; that for `CCCC[C@H]1OB(O)C[C@H]2C1=C(C)C[C@H]1C(=O)C=CC(=O)[C@H]12`, 0.0278; that for `O=C1O[C@H](c2ccccc2)[C@H](c2ccccc2)N2[C@H]1[C@@H](C(=O)NC[C@H](O)c1ccccc1)[C@]1(C(=O)Nc3ccc(C#CCCO)cc31)[C@H]2c1ccccc1OCCO`, 0.149.
Turning to `CCC[C@@H]1[C@@H](Sc2ccccc2)[C@@H](C(=O)O)[C@H](c2ccc(C)cc2)N1S(=O)(=O)c1ccc(C)cc1`, the composite z-score was -0.0866.
Still for that read-out and setting: as for `CC(C)(C)OC(=O)CC[C@]1(C(=O)N2CCOCC2)N=C(c2ccc(OCCCO)cc2)O[C@H]1c1ccccc1CN=[N+]=[N-]`, the figure is -0.141.
In turn, `COC(=O)[C@@]1(Cc2ccc(F)cc2)[C@H]2c3cc(C(=O)N(C)C)n(CCN4CCOCC4)c3C[C@H]2CN1C(=O)c1ccccc1` gave a composite z-score of 0.275.
On the same count and under the same terms, the result for `O=C1OCCC/C=C\[C@H]2OC34C=CCN(Cc5ccccc5)C(=O)[C@H]3N(CCCCCO)C(=O)[C@@H]4C12` (stereo partly specified) reads 0.0121.
Consider `CCOC(=O)C[C@H]1[C@H](OC(=O)c2ccc(C(=O)c3ccccc3)cc2)[C@@H](NC(=O)c2ccc3ccccc3c2)c2cc(OCCCO)ccc2N1C(=O)c1ccc2ccccc2n1`, for which the composite z-score was -0.191.
In the case of `NC(=O)NCC#Cc1ccc2c(c1)[C@]1(C(=O)N2)[C@H](C(=O)Nc2nc3ccccc3s2)[C@H]2C(=O)O[C@H](c3ccccc3)[C@H](c3ccccc3)N2[C@@H]1c1ccc(OCCO)cc1`, the composite z-score is -0.151.
As for `CC(C)C(=C=CC[C@@H](O)c1ccccc1OCCO)C[C@@H](O)c1cc(Cl)cc(Cl)c1O`, the composite z-score is -0.153.
On to `COC(=O)[C@@H]1N=C(c2ccc(OCCCO)cc2)O[C@@H]1c1ccccc1CN=[N+]=[N-]`, for which the composite z-score was 0.131.
As for `COc1cc2c(cc1O)C(C1CC1)N(Cc1ccc([N+](=O)[O-])o1)CC2` (stereo unspecified), the composite z-score is -0.291.
In the case of `COc1ccc(NN2C(C(O)c3cc(C(F)(F)F)cc(C(F)(F)F)c3)C=CC3C(=O)N(C4CCCCC4)C(=O)C32)cc1` (stereo unspecified), the composite z-score came to 0.611.
Still for that read-out and setting: as for `C=CCC(OC(C)=O)[C@@H]1[C@@H](N(Cc2ccc(-c3ccccc3)cc2)C(=O)c2ccc(-c3ccccc3)cc2)c2cc(OCCCO)ccc2N1C(=O)c1ccc2ccccc2n1` (stereo partly specified), the figure is -0.214; as for `O=C(NCC(F)(F)F)[C@@H]1c2ccccc2C(=O)N(CC23CC4CC(CC(C4)C2)C3)[C@H]1c1ccc(CO)cc1`, 0.136.

(Values after PubChem BioAssay.)
